Pf growth 48h = P. falciparum growth inhibition at 48 hours (one generation); 5.9% of 310,000 active; P. falciparum luciferase growth in erythrocytes, 48 h; Potency, µM (highest dose often 28.7 µM), for the others: at the highest dose activity change, negative = inhibition, most hits filed as inhibitors; active = well fitted inhibition curve with a large enough effect; inconclusive = small, poorly fitted or top-dose-only effect, or another doubt; inactive = no such curve, though single readings can be large or run the other way; also: potency is read from the fitted curve at half-maximal effect; % is scaled to controls: 0 for no effect and ±100 for the full control effect
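First compound was added to culture medium, then infected red cells at 0.1% parasitemia and 2% hematocrit (final). After incubation at 37 C under 5% CO2, luciferase detection reagent was dispensed and light output recorded.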
NS1 function inh = blocks influenza NS1 protein function; Potency, µM (top dose mostly 46.1 µM), for the others: at the highest dose activity, positive = more growth; 0.4% of 270,000 active; AID 2326; also: potency is read from the fitted curve at half-maximal effect; actives are rising curves; nearly all actives have a fitted effect of over 50% in size
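S. cerevisiae expressing influenza A NS1, grown in glucose, washed, then diluted 1:100 into pH 6.0 -URA galactose medium with 23 nl compound. Growth recovery read as OD600; NS1-free strain serves as control.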
Shiga toxin inh = inhibitors of Shiga toxin in Vero cells | 9.2% of 290,000 active | inhibition, % at 38.7 µM | AID 2315 | Vero cells, Shiga toxin protein synthesis inhibition reporter; in the data active = inhibition mostly above about 28%, no sharp cut-off; inactive = mostly below about 43%; also: 0% is about no effect
CHX counter = counter-screen hit for Shiga toxin inhibitors, cycloheximide. cell reporter, cycloheximide protein synthesis inhibition counterscreen. max response, %. 12% of 300,000 active. AID 2314; in the data active = max response mostly above about 13%, no sharp cut-off; inactive = mostly below about 14%; also: read at 38.3 µM for the half of the compounds with a filed dose; 0% is about no effect
SARS PLpro yeast = SARS-CoV PLP inhibition in yeast. Potency, µM (series often up to 32.9 µM), for inactives: top-dose activity, positive = growth rescue, actives largely listed as activators. S. cerevisiae expressing SARS-CoV PLpro, growth rescue. 0.19% of 330,000 active; also: potency is read from the fitted curve at half-maximal effect; 0% is about no effect; nearly all actives have a fitted effect of over 55% in size
Pf growth 96h = P. falciparum growth inhibition at 96 hour, primary screen for plastid delayed-death inhibitors. P. falciparum luciferase reporter growth, 96 h. Potency, µM (doses to about 28.7 µM), for the others: at the top dose activity change, negative = inhibition, hits mostly inhibitors. 6.9% of 320,000 active. AID 504834; active = well fitted inhibition curve with a large enough effect; inconclusive = small, poorly fitted or top-dose-only effect, or another doubt; inactive = no such curve, though single readings can be large or run the other way; also: potency is read from the fitted curve at half-maximal effect; % is scaled to controls: 0 for no effect and ±100 for the full control effect
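P. falciparum expressing integrated firefly luciferase, in erythrocytes at 2% hematocrit, 0.05% parasitemia, incubated with compounds 96 h at 37 C, 5% CO2. Growth inhibition read as loss of luminescence; two-generation exposure targets delayed-death apicoplast inhibitors.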
* hit, by the source's call; i = inactive; u = inconclusive; x = no result shown. Compounds with a hit are over-represented: about 21% of the library has one in this group of screens. Unless noted, calls follow the shape of the full dose curve.

SMILES	Pf growth 48h	NS1 function inh	Shiga toxin inh	CHX counter	SARS PLpro yeast	Pf growth 96h
Cc1cc(C)n2c(Nc3ccc4c(c3)OCCO4)c(-c3ccc(C)o3)nc2n1	x	4%	28	14	3%	5.9µM*
O=C(NCC1CCCC(CNC(=O)N2CCc3ccccc32)C1)N1CCc2ccccc21 (stereo not drawn)	x	10%	-8	13	5%	5.9µM*
CCCCc1nc2cc(C(=O)NCc3nccn3CC)ccc2o1	35%	-3%	37*	50*	3%	-20%
COc1ccccc1N1CCN(CC(=O)c2c(C)[nH]c3cc(C)ccc23)CC1	13µM*	-5%	-16	-5	8%	20%
CCC1CCCCN1CC(=O)c1c(C)[nH]c2cc(C)ccc12 (stereo not drawn)	0%	1%	-5	8	-2%	5%
O=[N+]([O-])c1ccc(Sc2ccccn2)nc1	u	2%	31	3	0%	8.3µM*
CCOC(=O)C1CCN(c2nc3cc(OC)ccc3cc2C#N)CC1	2%	-13%	20	4	-20%	151%
Cc1ccc(NC(=O)NC2CCCCCCC2)cc1	131%	4%	71*	40*	2%	u
Cc1ccc(CN2CCN(/N=C/c3cc(Br)ccc3O)CC2)cc1	3%	-11%	-12	-2	7%	50%
CCn1c(SCC(=O)c2ccccc2)nnc1-c1cnccn1	61%	9%	107*	52*	-3%	7%
COc1ccc(-n2c(=O)c3ccccc3n(CC(=O)OCc3ccccc3)c2=O)cc1OC	40%	x	-13	6	-1%	66%
COc1ccccc1/C=N/NC(=O)c1ccc(Br)cc1	4%	x	19	26*	-2%	-9%
CC(C)c1nc2sc3c(NCc4ccccc4)ncnc3c2c2c1COC(C)(C)C2	x	9%	-1	1	-1%	9.3µM*
Cc1cc(C)cc(N2CCCn3c2nc2c3c(=O)n(CC(=O)OCc3ccccc3)c(=O)n2C)c1	u	-56%	-16	-4	5%	15%
O=C1N=C(N2CCN(c3ccccc3)CC2)SC1Cc1ccccc1 (stereo not drawn)	-16%	-7%	32	14*	-14%	u
O=C(CNC(=O)c1ccc([N+](=O)[O-])cc1)N/N=C\c1ccc(OC(=O)c2ccccc2)cc1	u	2%	8	6	-4%	x
O=C(CNS(=O)(=O)c1cccs1)N1CCCCC1	14%	1%	30	8	2%	u
CCS(=O)(=O)C1=NN2C(=N)/C(=C\c3ccc(OS(=O)(=O)c4ccccc4)c(OC)c3)C(=O)N=C2S1	u	22%	8	11	2%	9.3µM*
Cc1onc(-c2ccccc2)c1C(=O)N/N=C/c1ccc([N+](=O)[O-])s1	12µM*	-30%	-1	1	-67%	u
COc1ccc(NC(=O)N2CCc3ccccc3C2)cc1OC	-2%	-14%	9	9	-7%	u
CCOC(=O)c1[nH]c2ccc(F)cc2c1NC(=O)CN1CCc2cc(OC)c(OC)cc2C1	12µM*	-16%	-12	-4	-2%	u

High-throughput results deposited in PubChem BioAssay by National Center for Advancing Translational Sciences (NCATS).
